Data: PubChem BioAssay (NCI)
Compounds without any hit were thinned out: in the full panel of roughly 79,000, 15% have a hit. Values without a mark were called inactive. Active and inactive are the calls of the source. Cut-off read from the data, not from the text of the source: active = growth inhibition above about 70%; inactive = the rest.

Assay: NCI Yeast Anticancer Drug Screen. Data for the rad18 strain (AID 177)
Conditions: S. cerevisiae rad18 mutant growth inhibition, hits give high values
Protocol: Growth inhibition of yeast strains with defined genetic alterations is measured as a screen for potential anti-cancer activity. Selected strains with alterations in DNA damage repair or cell cycle control were exposed to compounds and growth inhibition was measured relative to vehicle treated controls. The strain used in this assay is rad18

| SMILES | growth inhibition (at 1.2 µM) [%] | growth inhibition (at 3.7 µM) [%] | growth inhibition (at 11.0 µM) | growth inhibition (at 33.0 µM) | growth inhibition (at 100.0 µM) |
| --- | --- | --- | --- | --- | --- |
| O=c1ssc2ncccc12 | 7 | 27 | 74% (active) | 97% (active) | 99% (active) |
| COC1C=COC2(C)Oc3c(C)c(O)c4c(c3C2=O)/C(=N/C2CCC(O)OC2C)C=C(NC(=O)/C(C)=C\C(=O)C2CC2C(O)C(C)C(O)C(C)C(OC(C)=O)C1C)C4=O (stereo not given) | 0 | 0 | -4% | 10% | 48% |
| N#CN1C2CCC1CC(=O)C2 | -10 | -15 | -22% | -21% | -9% |
| CCC/C(Cl)=N\OC(=O)Nc1cccc(C(F)(F)F)c1 | -7 | -8 | -7% | -16% | 2% |
| OCC(Cn1cncn1)(c1ccc(F)cc1F)n1cncn1 (stereo not given) | 41 | 60 | 67% | 65% | 65% |
| Cc1cc(I)ccc1N | -18 | -4 | -15% | 85% (active) | 87% (active) |
| CCC#CCCCOC(=O)c1cc([N+](=O)[O-])cc([N+](=O)[O-])c1 | -3 | 4 | 20% | 94% (active) | 99% (active) |
| CC/C(=C(\c1ccccc1)c1ccc(OCCN(C)C)cc1)c1ccccc1 | 13 | 12 | 71% (active) | 98% (active) | 98% (active) |
